{"source": "PubChem BioAssay (NCATS)", "assay_in_all_cases": "qHTS profiling for inhibitors of Plasmodium falciparum proliferation (AID 504749); note: nearly all actives have a fitted effect of over 60% in size", "conditions_in_all_cases": "P. falciparum in erythrocytes, SYBR Green DNA, 72 h; series mostly up to 28.7 µM", "key": {"[1]": {"system": "3D7", "procedure,_shortened": "(§1)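 Infected RBCs, 0.3% parasitemia/2.5% Hct final; cpd 72 h, 37 C, 5% CO2; lysis buffer with saponin/triton/SYBR Green I, o/n RT dark; FI 485/535; norm. to artemisinin (0.29 uM) and DMSO.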"}, "[2]": {"system": "AA1029", "procedure,_shortened": "as §1"}, "[3]": {"system": "ATS95", "procedure,_shortened": "as §1"}, "[4]": {"system": "CP217", "procedure,_shortened": "as §1"}, "[5]": {"system": "CP238", "procedure,_shortened": "as §1"}, "[6]": {"system": "CP252", "procedure,_shortened": "as §1"}, "[7]": {"system": "CP262", "procedure,_shortened": "as §1"}, "[8]": {"system": "CP265", "procedure,_shortened": "as §1"}, "[9]": {"system": "DIV30", "procedure,_shortened": "as §1"}, "[10]": {"system": "ECU", "procedure,_shortened": "as §1"}, "[11]": {"system": "FAB9", "procedure,_shortened": "as §1"}, "[12]": {"system": "GB4", "procedure,_shortened": "as §1"}, "[13]": {"system": "JCK", "procedure,_shortened": "as §1"}, "[14]": {"system": "N140", "procedure,_shortened": "as §1"}, "[15]": {"system": "P93_24", "procedure,_shortened": "as §1"}, "[16]": {"system": "P94_40", "procedure,_shortened": "as §1"}, "[17]": {"system": "PAD", "procedure,_shortened": "as §1"}, "[18]": {"system": "PC26", "procedure,_shortened": "as §1"}, "[19]": {"system": "PC49", "procedure,_shortened": "as §1"}, "[20]": {"system": "SC27B", "procedure,_shortened": "as §1"}}, "note": "Inconclusive results are not listed. Where a call stands in place of a potency, no number is given. Activity calls are given as the source filed them. Calls come from the whole dose curve; as a rule, active = well fitted inhibition curve with a large enough effect; inconclusive = small, poorly fitted or top-dose-only effect; inactive = flat fitted curve, though single readings scatter. Potency is the fitted concentration of half-maximal effect.", "data": [{"smiles": "C[C@@H]1C[C@H]2[C@H]3C[C@@H](F)C4=CC(=O)C=C[C@]4(C)[C@@]3(Cl)[C@@H](O)C[C@@]2(C)[C@@H]1C(=O)COC(=O)C(C)(C)C", "values": [{"measurement": "Potency", "setting": "[1]", "result": "12.6 µM (active)"}, {"measurement": "Potency", "setting": "[2]", "result": "inactive"}, {"measurement": "Potency", "setting": "[3]", "result": "inactive"}, {"measurement": "Potency", "setting": "[4]", "result": "inactive"}, {"measurement": "Potency", "setting": "[5]", "result": "inactive"}, {"measurement": "Potency", "setting": "[6]", "result": "inactive"}, {"measurement": "Potency", "setting": "[7]", "result": "inactive"}, {"measurement": "Potency", "setting": "[8]", "result": "inactive"}, {"measurement": "Potency", "setting": "[9]", "result": "inactive"}, {"measurement": "Potency", "setting": "[10]", "result": "inactive"}, {"measurement": "Potency", "setting": "[11]", "result": "inactive"}, {"measurement": "Potency", "setting": "[12]", "result": "inactive"}, {"measurement": "Potency", "setting": "[13]", "result": "inactive"}, {"measurement": "Potency", "setting": "[14]", "result": "inactive"}, {"measurement": "Potency", "setting": "[15]", "result": "inactive"}, {"measurement": "Potency", "setting": "[16]", "result": "inactive"}, {"measurement": "Potency", "setting": "[17]", "result": "inactive"}, {"measurement": "Potency", "setting": "[18]", "result": "inactive"}, {"measurement": "Potency", "setting": "[19]", "result": "inactive"}, {"measurement": "Potency", "setting": "[20]", "result": "inactive"}]}, {"smiles": "C[C@H]1C[C@@H]2[C@H]3CCC4=CC(=O)C=C[C@@]4(C)[C@@]3(Cl)[C@@H](O)C[C@]2(C)[C@]1(OC(=O)c1ccco1)C(=O)CCl", "values": [{"measurement": "Potency", "setting": "[1]", "result": "3.98 µM (active)"}, {"measurement": "Potency", "setting": "[2]", "result": "3.16 µM (active)"}, {"measurement": "Potency", "setting": "[3]", "result": "3.16 µM (active)"}, {"measurement": "Potency", "setting": "[4]", "result": "3.98 µM (active)"}, {"measurement": "Potency", "setting": "[5]", "result": "3.55 µM (active)"}, {"measurement": "Potency", "setting": "[6]", "result": "inactive"}, {"measurement": "Potency", "setting": "[8]", "result": "3.55 µM (active)"}, {"measurement": "Potency", "setting": "[9]", "result": "6.42 µM (active)"}, {"measurement": "Potency", "setting": "[12]", "result": "6.42 µM (active)"}, {"measurement": "Potency", "setting": "[14]", "result": "3.55 µM (active)"}, {"measurement": "Potency", "setting": "[16]", "result": "3.55 µM (active)"}, {"measurement": "Potency", "setting": "[17]", "result": "3.98 µM (active)"}, {"measurement": "Potency", "setting": "[18]", "result": "6.42 µM (active)"}]}, {"smiles": "CO/N=C(\\C(=O)N[C@@H]1C(=O)N2C(C(=O)[O-])=C(C[N+]3(C)CCCC3)CS[C@@H]12)c1csc(N)n1", "values": [{"measurement": "Potency", "setting": "[1]", "result": "inactive"}, {"measurement": "Potency", "setting": "[2]", "result": "inactive"}, {"measurement": "Potency", "setting": "[3]", "result": "inactive"}, {"measurement": "Potency", "setting": "[4]", "result": "inactive"}, {"measurement": "Potency", "setting": "[5]", "result": "inactive"}, {"measurement": "Potency", "setting": "[6]", "result": "inactive"}, {"measurement": "Potency", "setting": "[7]", "result": "inactive"}, {"measurement": "Potency", "setting": "[8]", "result": "inactive"}, {"measurement": "Potency", "setting": "[9]", "result": "inactive"}, {"measurement": "Potency", "setting": "[10]", "result": "inactive"}, {"measurement": "Potency", "setting": "[11]", "result": "inactive"}, {"measurement": "Potency", "setting": "[12]", "result": "inactive"}, {"measurement": "Potency", "setting": "[13]", "result": "inactive"}, {"measurement": "Potency", "setting": "[14]", "result": "inactive"}, {"measurement": "Potency", "setting": "[15]", "result": "inactive"}, {"measurement": "Potency", "setting": "[16]", "result": "inactive"}, {"measurement": "Potency", "setting": "[17]", "result": "inactive"}, {"measurement": "Potency", "setting": "[18]", "result": "inactive"}, {"measurement": "Potency", "setting": "[19]", "result": "inactive"}, {"measurement": "Potency", "setting": "[20]", "result": "inactive"}]}, {"smiles": "C=C(NC(=O)C(=C)NC(=O)c1csc(C2=N[C@@H]3c4csc(n4)[C@@H]4NC(=O)c5csc(n5)[C@@H]([C@](C)(O)[C@H](C)O)NC(=O)[C@@H]5CSC(=N5)/C(=C/C)NC(=O)[C@@H]([C@H](C)O)NC(=O)c5csc(n5)[C@]3(CC2)NC(=O)[C@@H](C)NC(=O)C(=C)NC(=O)[C@@H](C)NC(=O)[C@@H]([C@@H](C)CC)N[C@H]2C=Cc3c([C@H](C)O)cc(nc3[C@@H]2O)C(=O)O[C@H]4C)n1)C(N)=O", "values": [{"measurement": "Potency", "setting": "[7]", "result": "inactive"}, {"measurement": "Potency", "setting": "[10]", "result": "inactive"}, {"measurement": "Potency", "setting": "[11]", "result": "inactive"}, {"measurement": "Potency", "setting": "[13]", "result": "inactive"}, {"measurement": "Potency", "setting": "[15]", "result": "1.78 µM (active)"}, {"measurement": "Potency", "setting": "[19]", "result": "inactive"}, {"measurement": "Potency", "setting": "[20]", "result": "inactive"}]}]}
